From PubChem BioAssay come the findings set out here.

Active and inactive are the calls of the source.

Assay [1] can be described thus: compounds binding Alexa647 anti-His antibody – biochemical, small-molecule microarray, 635 nm fluorescence, artefact control for SMM control protein annotation, primary screen (AID 1128).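 Note: score merges feature fluorescence with signal-to-noise for each printed compound spot.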 The conditions noted are these: higher = more signal.
Assay [2] deals with Human papillomavirus type 1a E7 protein (residues 1-88). Kind of assay: HPV1a E7 small-molecule binders, primary screen, biochemical, small-molecule microarray, residues 1-88, 635 nm (AID 1129). The conditions noted are these: small-molecule microarray binding, fluorescence 635 nm; higher = more signal.
Assay [3] has as its target Focal adhesion kinase 1 (Homo sapiens) (UniProt Q05397). Briefly: PTK2 protein binding on printed compound slides – biochemical, small-molecule microarray, 635/667 nm fluorescence, BSA, DTT, primary screen (AID 1130).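 Note: composite of spot emission at 667 nm and signal to noise over triplicate slides.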 To be noted: 635 nm fluorescence, higher = more signal.
Assay [4] deals with Fibrinogen (Alexa647-labelled). Kind of assay: Alexa647-fibrinogen binding to printed small molecules – biochemical, small-molecule microarray, 635/667 nm fluorescence, artefact control for SMM control-protein annotation, profiling panel (AID 1131).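 Note: z-score merges 667 nm fluorescence with per-spot signal-to-noise over triplicate slides.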 The conditions noted are these: fibrinogen-A647 binding fluorescence, higher = more signal.
The target in assay [5] is Follistatin (Homo sapiens) (UniProt P19883). Briefly: FST protein binding to printed compounds – biochemical, small-molecule microarray, 635/667 nm fluorescence, primary screen (AID 1132). The conditions noted are these: 635 nm fluorescence, higher = more signal.
The target in assay [6] is Fibroblast growth factor 2 (Homo sapiens) (UniProt P09038). Kind of assay: basic fibroblast growth factor binding to printed compounds – biochemical, small-molecule microarray, 635/667 nm fluorescence, primary screen (AID 1133). To be noted: FGF2, fluorescence 635/667, higher = more signal.
A short description of assay [7]: JC-1 mitochondrial potential readout, lung cancer cells – cell-based, A549, JC-1 fluorescence, basal, 24 h, 100 nL, profiling panel (AID 1138).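 Note: A549 lung adenocarcinoma cells under basal conditions with no added stimulus; test concentration not given here.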 The conditions noted are these: higher = more signal.
The next assay concerns Lefty1. Briefly: Lefty1 protein binding to printed compounds – biochemical, small-molecule microarray, 635/667 nm fluorescence, primary screen (AID 1139). The conditions noted are these: fluorescence 635/667, higher = more signal.
Assay [8] deals with wheat germ agglutinin (Triticum aestivum), Alexa647-labelled. Briefly: Alexa647-WGA lectin binding to printed small molecules – biochemical, small-molecule microarray, 635/667 nm fluorescence, artefact control for SMM control-protein annotation, profiling panel (AID 1140).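 Note: score merges 667 nm feature emission with signal to noise over triplicate slides.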 The conditions noted are these: WGA-A647 binding, 635 nm fluorescence, higher = more signal.
The target of assay [9] is Luciferin 4-monooxygenase (Photinus pyralis) (UniProt P08659). Kind of assay: inhibition of purified Photinus pyralis luciferase – biochemical, luminescence, purified enzyme, 2006 set, primary screen (AID 1141).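 Note: cell-free assay with purified firefly luciferase at 100 ng per well in PBS; test concentration not given here.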 To be noted: purified firefly luciferase, SteadyGlo luminescence, 30 min; higher = more signal, called active from +8 up or from −8 down.
Chain of Luciferin 4-monooxygenase (Photinus pyralis) (P08659 whole entry, looked up): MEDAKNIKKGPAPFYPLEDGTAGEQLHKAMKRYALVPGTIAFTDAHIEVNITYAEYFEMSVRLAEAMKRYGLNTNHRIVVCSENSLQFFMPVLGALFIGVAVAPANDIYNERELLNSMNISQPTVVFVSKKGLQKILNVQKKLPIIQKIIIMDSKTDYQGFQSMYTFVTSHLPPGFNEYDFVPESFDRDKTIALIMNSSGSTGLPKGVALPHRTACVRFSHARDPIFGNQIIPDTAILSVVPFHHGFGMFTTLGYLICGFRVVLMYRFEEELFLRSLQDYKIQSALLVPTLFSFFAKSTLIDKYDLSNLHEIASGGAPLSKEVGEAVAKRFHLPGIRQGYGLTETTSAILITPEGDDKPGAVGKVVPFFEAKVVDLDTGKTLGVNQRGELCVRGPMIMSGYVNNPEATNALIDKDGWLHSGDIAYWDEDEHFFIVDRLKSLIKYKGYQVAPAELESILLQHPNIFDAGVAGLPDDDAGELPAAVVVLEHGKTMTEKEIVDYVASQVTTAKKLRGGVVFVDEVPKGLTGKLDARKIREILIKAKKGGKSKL

Chain of Focal adhesion kinase 1 (Homo sapiens) (Q05397 whole entry, looked up): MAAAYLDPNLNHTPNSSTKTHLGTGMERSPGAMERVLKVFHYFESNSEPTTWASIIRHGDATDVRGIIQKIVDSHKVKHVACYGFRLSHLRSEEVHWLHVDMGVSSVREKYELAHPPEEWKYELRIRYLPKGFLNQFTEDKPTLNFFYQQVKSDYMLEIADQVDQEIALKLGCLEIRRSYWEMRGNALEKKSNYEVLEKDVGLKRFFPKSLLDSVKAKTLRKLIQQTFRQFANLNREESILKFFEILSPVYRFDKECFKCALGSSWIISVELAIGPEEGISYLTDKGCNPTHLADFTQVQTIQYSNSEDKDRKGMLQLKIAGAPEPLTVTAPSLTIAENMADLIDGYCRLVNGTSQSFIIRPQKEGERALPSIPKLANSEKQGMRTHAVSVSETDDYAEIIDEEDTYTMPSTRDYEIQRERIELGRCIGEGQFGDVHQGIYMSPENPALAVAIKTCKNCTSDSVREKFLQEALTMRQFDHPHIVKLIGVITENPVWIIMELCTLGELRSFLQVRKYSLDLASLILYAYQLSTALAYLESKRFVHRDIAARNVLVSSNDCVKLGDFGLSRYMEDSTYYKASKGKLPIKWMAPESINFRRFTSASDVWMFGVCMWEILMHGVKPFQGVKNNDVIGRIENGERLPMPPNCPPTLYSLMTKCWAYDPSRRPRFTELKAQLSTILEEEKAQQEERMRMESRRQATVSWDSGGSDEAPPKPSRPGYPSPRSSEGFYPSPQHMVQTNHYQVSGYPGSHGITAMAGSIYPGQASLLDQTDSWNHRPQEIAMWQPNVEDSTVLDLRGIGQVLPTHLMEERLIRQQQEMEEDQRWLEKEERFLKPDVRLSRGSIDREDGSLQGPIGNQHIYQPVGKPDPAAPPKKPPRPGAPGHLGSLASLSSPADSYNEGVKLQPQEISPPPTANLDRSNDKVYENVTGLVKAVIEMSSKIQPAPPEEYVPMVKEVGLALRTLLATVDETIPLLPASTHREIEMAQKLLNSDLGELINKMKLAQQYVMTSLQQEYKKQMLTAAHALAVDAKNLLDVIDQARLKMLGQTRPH
Chain of Follistatin (Homo sapiens) (P19883 whole entry, looked up): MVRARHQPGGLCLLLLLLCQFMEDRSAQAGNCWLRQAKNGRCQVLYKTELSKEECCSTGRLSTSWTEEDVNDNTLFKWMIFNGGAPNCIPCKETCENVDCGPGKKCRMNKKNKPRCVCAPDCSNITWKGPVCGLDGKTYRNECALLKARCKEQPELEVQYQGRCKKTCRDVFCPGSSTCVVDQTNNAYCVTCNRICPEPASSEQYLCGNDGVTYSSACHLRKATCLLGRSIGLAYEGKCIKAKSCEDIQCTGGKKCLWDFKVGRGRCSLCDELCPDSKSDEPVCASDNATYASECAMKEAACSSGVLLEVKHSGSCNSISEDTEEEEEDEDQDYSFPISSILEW
Chain of Fibroblast growth factor 2 (Homo sapiens) (P09038 whole entry, looked up): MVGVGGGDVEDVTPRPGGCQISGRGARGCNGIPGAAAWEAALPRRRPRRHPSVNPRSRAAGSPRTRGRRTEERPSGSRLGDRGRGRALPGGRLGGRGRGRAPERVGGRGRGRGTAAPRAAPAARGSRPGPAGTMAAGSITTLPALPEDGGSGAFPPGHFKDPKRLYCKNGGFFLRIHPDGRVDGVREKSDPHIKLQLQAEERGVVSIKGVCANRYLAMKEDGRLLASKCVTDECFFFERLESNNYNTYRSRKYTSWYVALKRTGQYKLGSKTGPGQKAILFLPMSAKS

Turning to `COC(=O)[C@@]1(Cc2ccc(OC)cc2)[C@H]2c3cc(C(=O)N4CCCC4)n(Cc4nc5ccccc5[nH]4)c3C[C@H]2CN1C(=O)c1ccccc1`, the composite z-score is 2.01 in assay [1]; 1.24 in assay [2]; 1.64 in assay [3]; 1.05 in assay [4]; 0.979 in [5]; -0.202 in assay [6]. Besides, the composite z-score with Lefty1 was -0.47; in assay [8] it was 1.14. The z-score was 1.92 in [7] and 1.53 (inactive) in assay [9].
Turning to `C=CC[C@]1(C(N)=O)N=C(c2ccc(OCCCO)cc2)O[C@H]1c1ccccc1`, the composite z-score in assay [1] stood at 1.3; in assay [2], 1.08; in [3] it was 0.784; in assay [4] it was 0.691; in [5], 0.482; in assay [6] it was 0.17. In addition, the composite z-score in the assay with Lefty1 is -0.664; in [8], 0.417. Besides, the z-score in [7] is -0.852; in assay [9] it was 0.004 (inactive).
Take `COCCOC(=O)N1C(=O)[C@@]2(c3ccccc31)[C@H](c1ccc(OCCO)cc1)N1[C@H](c3ccccc3)[C@H](c3ccccc3)OC(=O)[C@H]1[C@@H]2C(=O)N1CCc2cc(OC)c(OC)cc2C1`: the composite z-score stood at 2.41 in assay [1]; 1.2 in assay [2]; 0.85 in [3]; 0.958 in assay [4]; 1.3 in [5]; 1.38 in [6]. Further, the results for the composite z-score (in the assay on Lefty1; in [8]) were 1.35 and 1.17, respectively. In addition, the z-score in assay [7] was -0.0272; in assay [9], -0.603 (inactive).
Consider `Cc1ccc(S[C@]2(C(=O)O)CC(=O)N(C(C)C)[C@@H]2c2ccc(CO)cc2)cc1`, for which the composite z-score in assay [1] is 0.715; in [2] it was -0.386; in [3], 0.104; in [4], -0.307; in assay [5], 0.0281; in assay [6], -0.129. The composite z-score with Lefty1 was -0.0075; in [8] it was 0.557. Further, the results for the z-score in assay [7] and in [9] were -0.233 and 0.568 (inactive), respectively.
On to `COCCOC(=O)N1C(=O)[C@@]2(c3cc(C#CC4(O)CCCCCC4)ccc31)[C@H](C(=O)Nc1nc3ccccc3s1)[C@H]1C(=O)O[C@H](c3ccccc3)[C@H](c3ccccc3)N1[C@@H]2c1ccc(OCCO)cc1`, for which the composite z-score is 0.553 in assay [1]; 1.16 in [2]; -0.0405 in assay [3]; 0.801 in assay [4]; 1.12 in assay [5]; 1.58 in [6]. Further, the composite z-score in the assay on Lefty1 was 1.22; in [8] it was 0.924. The values for the z-score in [7] and in [9] were -2.51 and -3.29 (inactive), respectively.
As to `CC(=CC1CCCCC1)[C@@H](NC(=O)c1cccnc1)c1ccc(-c2ccccc2)cc1`, the composite z-score in assay [1] was 0.219; in [2] it was 0.242; in [3], -0.0341; in assay [4] it was 0.0017; in assay [5], -0.0317; in [6], -0.741. For the same molecule, the composite z-score is -0.496 in the assay on Lefty1 and 0.495 in assay [8]. The z-score was -0.637 in assay [7] and 0.722 (inactive) in assay [9].
Regarding `CCOC(=O)C1=CC[C@H]2C(=O)N(c3ccccc3)C(=O)[C@@H]12`, the composite z-score in [1] came to 2.18; in [2] it was 1.32; in assay [3], 0.291; in assay [4], 1.04; in assay [5], 1.24; in [6], 0.385. Further, the composite z-score in the assay on Lefty1 came out at 0.655; in assay [8], 0.56. For the same molecule, the figures for the z-score in [7] and in assay [9] were -1.44 and 0.332 (inactive), respectively.
With `CC(CO)N1C(=O)[C@@H]2C3C(=O)OCCC/C=C\[C@H]3OC23C=CCN(CCN2CCOCC2)C(=O)[C@@H]13` (stereo not given in full), the composite z-score in assay [1] was 0.537; in [2] it was -0.624; in assay [3] it was -0.181; in assay [4] it was -1.1; in [5], 0.205; in assay [6], 0.186. Moreover, the composite z-score with Lefty1 is 0.376; in assay [8], -0.169. Besides, the z-score in [7] is 1.08; in [9], -0.523 (inactive).
Turning to `COC(=O)C(CC#Cc1ccc2c(c1)[C@]1(C(=O)N2)[C@H](c2ccccc2OCCO)N2[C@H](c3ccccc3)[C@H](c3ccccc3)OC(=O)[C@H]2[C@@H]1C(N)=O)C(=O)OC`, the composite z-score was found to be 1.6 in assay [1]; 1.22 in [2]; 0.473 in [3]; 0.711 in assay [4]; 0.619 in [5]; 0.168 in assay [6]. In addition, the composite z-score was -0.0878 with Lefty1 and 1.15 in assay [8]. The z-score in assay [7] was -0.153; in [9], -0.821 (inactive).
Turning to `CC(=O)n1cc(C(O)C2C=CC3C(=O)NC(=O)C3N2Nc2ccccn2)c2ccccc21` (stereo not given), the composite z-score in [1] is 0.426; in assay [2], 0.355; in assay [3], 1.74; in [4], 0.0552; in assay [5], 0.242; in [6] it was -0.219. Moreover, the figures for the composite z-score (with Lefty1; in assay [8]) were -0.0259 and 0.0414, respectively. Besides, the z-score in [7] is 0.471; in assay [9], -1.35 (inactive).
Regarding `COC(=O)[C@@]1(Cc2ccc(OC)cc2)[C@H]2c3cc(C(=O)N4CCCC4)n(CCc4ccc(O)c(O)c4)c3C[C@H]2CN1C(=O)c1ccccc1`, the composite z-score was 2.44 in [1]; 1.17 in assay [2]; 0.384 in assay [3]; 0.421 in assay [4]; 0.442 in assay [5]; -0.736 in assay [6]. In addition, the values for the composite z-score (in the assay with Lefty1; in assay [8]) were -0.958 and 1.22, respectively. Further, the values for the z-score in [7] and in assay [9] were -0.72 and -7.43 (inactive), respectively.
For `O=C(CS)NCCCCCNC(=O)[C@H]1C[C@H]2C(=O)NCC(=O)N2[C@H]1c1cccc(OCCO)c1`, the composite z-score in assay [1] is -0.0298; in [2], -0.864; in assay [3], 0.319; in assay [4] it was 0.0186; in assay [5] it was 0.952; in assay [6] it was 0.399. The composite z-score in the assay on Lefty1 is -0.0561; in assay [8] it was -0.347. Also, the z-score was -0.0613 in assay [7] and 0.76 (inactive) in assay [9].
Turning to `C=CCOC(=O)[C@H]1[C@@H]2C(=O)O[C@@H](c3ccccc3)[C@@H](c3ccccc3)N2[C@@H](c2ccc(OCCOC(=O)[C@H]3C[C@H]4C(=O)N[C@@H](CCCCN(C)C)C(=O)N4[C@H]3c3cccc(OCCO)c3)cc2)[C@]12C(=O)Nc1ccc(I)cc12`, the composite z-score in assay [1] is 0.977; in assay [2], 1.18; in [3] it was 0.205; in [4], 0.571; in [5] it was 1.35; in assay [6], 1.36. For the same molecule, the composite z-score with Lefty1 was 1.6; in assay [8], 0.705. Moreover, the z-score in assay [7] is -1.66; in assay [9], -0.49 (inactive).
As for `CN(C)CCCCCCNC(=O)[C@@H]1C[C@@H]2C(=O)N[C@@H](CCCC[N+](C)(C)C)C(=O)N2[C@@H]1c1ccc(O)cc1`, the composite z-score was 0.486 in [1]; -0.396 in assay [2]; 0.678 in assay [3]; -0.335 in assay [4]; 0.82 in assay [5]; 0.825 in assay [6]. Also, the composite z-score with Lefty1 is 0.798; in [8], 0.427. Also, the z-score in [7] was -0.147; in assay [9], -0.882 (inactive).
Take `[N-]=[N+]=Nc1ccccc1C[C@]1(C(=O)NCC(O)CO)N=C(c2ccc(OCCCO)cc2)O[C@H]1c1ccccc1` (stereo not given in full): the composite z-score in [1] is 1.91; in [2], 1.03; in assay [3] it was 0.0141; in [4], 0.942; in [5] it was 0.497; in [6], -0.839. The composite z-score is -0.492 in the assay with Lefty1 and 0.606 in assay [8]. The z-score in assay [7] is 0.0609; in assay [9] it was -1.78 (inactive).
In the case of `O=C1C2C=CC(C(O)c3ccc(F)cc3)N(Nc3ccc([N+](=O)[O-])cc3)C2C(=O)N1c1ccccc1` (stereo not given), the composite z-score was 1.76 in assay [1]; 0.705 in assay [2]; 0.789 in assay [3]; 1.02 in assay [4]; 0.282 in assay [5]; -0.0449 in assay [6]. The composite z-score with Lefty1 amounted to 0.16; in assay [8] it was 1.09. In addition, the z-score is -0.433 in assay [7] and 1.43 (inactive) in [9].
